A selection: hits, their analogues and other compounds. The true share with any hit is near 5.2%.
esBAF inh = blocks esBAF chromatin remodeling in mouse ES cells | AID 602393 | Bmi1-luciferase knock-in reporter, 24 h; 100% = twice the neutral-well signal | reporter increase, % at 12.5 µM | 2% of 350,000 active; in the data active = activation above about 40%;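 note: 0% = median of the plate's neutral control wells and 100% = double that signal; a rise in the Bmi1 reporter signal indicates esBAF inhibition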
SMARCA2 activ = increases SMARCA2 function in MMTV reporter cells; MG213 cells, MMTV-luciferase reporter, dexamethasone, overnight; activation, % at 9.1 µM; 1% of 370,000 active; AID 652017; in the data active = activation above about 7.8%;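 note: 0% = vehicle wells and 100% = reference activator wells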
SKN-1 inh = C. elegans SKN-1 inhibition; C. elegans VP596 Pgst-4::GFP/RFP ratio, acrylamide-induced, 24 h; inhibition, % at 21.8 µM; 0.49% of 360,000 active;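 active = interference check ratio from 0.5 to 1.5 plus GFP to RFP signal ratio inhibition reaching or exceeding a fixed threshold, cut at about 30% in these data, passing the limit was not always enough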
NadD block = inhibitors of Staphylococcus aureus NadD; purified NadD enzyme, colorimetric absorbance read-out; 0.78% of 360,000 active; inhibition, % at 20 µM; AID 602399; in the data active = inhibition above about 26%
GRIN3A LBD mod = modulates the human NR3A ligand-binding domain; NR3A LBD differential scanning fluorimetry, Tm shift; 0% = protein alone, 100% = glycine-bound protein; Tm shift relative to glycine control, % at 25 µM; 2.5% of 340,000 active;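 active = melting temperature shift of at least 10% of the positive control shift, at one fixed dose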
Vif inh = blocks HIV Vif function. HEK293T cells, Vif self-association by quenched fluorescence, imaging, 24 h. inhibition, % at 7.49 µM. 0.35% of 340,000 active. AID 602346; in the data active = inhibition above about 50%, passing the limit was not always enough
The depositor's hits bear a star; u = inconclusive; x = no result shown.

SMILES | esBAF inh | SMARCA2 activ | SKN-1 inh | NadD block | GRIN3A LBD mod | Vif inh
CN(CC(=O)Nc1ccccc1Br)C(=O)c1ccc(COc2ccccc2)cc1 | 5.0 | -0.1 | 15.5 | -1.2 | 6.0 | -3.8
O=C(CSc1nc2ccccc2s1)NNC(=S)Nc1ccccc1 | x | 1.5 | 4.7 | 2.7 | -9.1 | 0.6
Cc1cccc(-c2cc(C(=O)Nc3ccncc3)c3ccccc3n2)c1 | 12.6 | -1.5 | 9.6 | 0.2 | -20.8 | -3.0
C[C@@H]1CCCCO[C@@H](CN(C)Cc2ccncc2)[C@H](C)CN([C@@H](C)CO)C(=O)c2cc(NC(=O)Nc3ccc(F)cc3)ccc2O1 | 9.6 | x | x | x | x | x
Cc1oc(-c2ccc(Cl)cc2)nc1CN1CCC(C(=O)NCc2cccnc2)CC1 | 4.6 | x | -7.1 | -5.3 | 0.2 | 86.6*
CCc1nc2oc3ccccc3c(=O)c2c(=O)n1-c1ccccc1 | 30.4 | 0.4 | 30.2* | -2.1 | -0.3 | -3.4
Cc1ccc(CNC(=O)Cn2c(=O)c3sccc3n(Cc3ccc([N+](=O)[O-])cc3)c2=O)cc1 | x | -1.8 | -10.4 | 3.3 | 30.6* | -3.5
C[C@@H]1CCCCO[C@@H](CN(C)Cc2ccncc2)[C@@H](C)CN([C@@H](C)CO)C(=O)c2cc(NS(=O)(=O)c3ccc(F)cc3)ccc2O1 | 1.2 | x | x | x | x | x
Cc1cc(NC(=O)c2cc3cccc([N+](=O)[O-])c3[nH]2)ccc1F | 83.6* | 0.1 | 17.5 | 6.3 | 28.8* | -10.2
CCOc1ccc(OCC)c(NC(=O)CSCC(=O)O)c1 | x | -0.1 | 35.7* | -2.5 | -0.3 | 1.8
O=C(COC(=O)c1cccc(S(=O)(=O)N2CCOCC2)c1)Nc1ncc(C(F)(F)F)cc1Cl | -2.0 | -2.8 | 41.9* | 9.7 | 1.6 | -1.2
COc1ccc(-c2ccc(SCC(=O)NC3CCCC3)nn2)cc1 | 32.2 | -3.8 | -3.4 | -2.5 | x | 4.4
CC(=O)c1cccc(NC(=S)NCCc2ccc(Cl)cc2)c1 | -5.9 | -4.0 | 1.5 | -0.9 | 14.8* | -24.5
Cc1nc(NC(=O)c2ccccc2O)sc1C | 34.6 | 3.4 | -1.6 | -2.8 | 0.3 | -4.7
COc1ccc(NC(=O)c2sccc2C)c([N+](=O)[O-])c1 | 54.6* | 2.1 | 13.0 | -8.4 | 5.8 | -11.2
Cn1c(-c2ccc(Br)o2)nc2cc(Br)ccc21 | 11.5 | 2.8 | 42.8* | 0.2 | 12.5* | -12.5
COc1cccc(/C=N/NC(=O)CN(C)S(=O)(=O)c2ccccc2)c1OC | 55.9* | 1.6 | 4.7 | -1.0 | 0.5 | -6.7
O=C(Cn1c(=O)c2cccn2c2ccc(F)cc21)NCCCN1CCN(c2ccccc2F)CC1 | 0.6 | -0.3 | 2.1 | -8.1 | 13.4* | 3.6
FC(F)(F)c1cccc(NC(=S)NCc2ccc(Cl)cc2)c1 | x | -6.7 | -1.1 | -8.1 | 20.2* | -5.2
Cc1ccnc(N/C=C(\C#N)c2nc(-c3cccc(Br)c3)cs2)c1 | 4.8 | -1.1 | 10.0 | 15.4 | -25.0 | 91.1*
O=S1(=O)c2ccccc2OC(COCc2ccccc2)CN1Cc1ccccc1 (stereo not given) | -2.8 | -3.6 | 9.2 | -2.9 | 18.1* | -4.2
O=c1[nH]c(C2CCN(S(=O)(=O)c3ccc(C(F)(F)F)cc3)CC2)nc2c1nnn2Cc1ccccc1 | 0.2 | -3.1 | 0.1 | 15.9 | -0.5 | 14.0
CCOC(=O)c1cc2sccc2n1CC(=O)O | -3.9 | -1.4 | 2.1 | -3.0 | 1.4 | -5.9
COc1ccc(NC(=O)Nc2cccc3c2O[C@@H](CN(C)CC2CC2)[C@H](C)CN([C@H](C)CO)C3=O)cc1 | -0.6 | x | x | x | x | x
Cc1nc2ccc(NC(=O)CCC3CCCC3)cc2s1 | 49.6* | 1.8 | -11.3 | -1.0 | 0.8 | -6.6
SMILES | esBAF inh | SMARCA2 activ | SKN-1 inh | NadD block | GRIN3A LBD mod | Vif inh
COc1ccccc1C(=O)Nc1nc2ccccc2s1 | -83.5 | -7.8 | 5.7 | -5.3 | -1.6 | 4.7
COc1cc(C(=O)Nc2nc(-c3ccc(Cl)cc3)c(C)s2)ccc1OCC(=O)Nc1ccc(F)cc1 | x | -1.5 | 8.8 | 22.8 | 17.7* | 8.1
Cc1cc(C)c2nc(N3CCCC(C(=O)NCCN4CCOCC4)C3)sc2c1 (stereo not given) | 67.5* | 1.2 | 11.8 | -1.1 | -0.4 | 0.3
COc1cc(C=NNc2ccccc2)ccc1OC(=O)c1ccccc1 | 40.9* | -1.4 | -2.0 | 1.6 | x | 10.4
COc1ccc2sc(NC(=O)NC(=O)c3c(Cl)cccc3Cl)nc2c1 | x | -1.3 | -2.9 | -3.7 | 17.6* | 1.1
O=C(CN1C(=O)S/C(=C\c2cc(Cl)c(O)c(Cl)c2)C1=O)Nc1ccccc1 | 0.9 | -0.5 | 1.7 | 2.7 | 11.7* | -13.2
Cc1[nH]c2ccccc2c1C(=O)/C=C/c1ccccc1 | 84.2* | 4.7 | 53.0* | -2.7 | -2.1 | 7.2
C[C@@H]1CCCCO[C@H](CN(C)C(=O)c2ccncc2)[C@H](C)CN([C@@H](C)CO)C(=O)c2cc(NC(=O)C3CCCCC3)ccc2O1 | 2.3 | x | x | x | x | x
Cc1ccc(C2NS(=O)(=O)N=C2N)cc1 (stereo not given) | -5.1 | -1.6 | -4.1 | -6.7 | -3.4 | 3.1
CN1C(=O)c2cc(NS(C)(=O)=O)ccc2OC[C@H]2O[C@H](CC(=O)NCc3ccc(-c4ccccc4)cc3)CC[C@@H]21 | -2.5 | x | x | x | x | x
CC(=O)Nc1ccc(-c2csc(Nc3cc(C)ccn3)n2)cc1 | u | -0.7 | 27.2 | -1.3 | 24.7* | -7.5
O=C(c1cccnc1)N1C[C@@H]2[C@H](c3ccccc31)[C@H](CO)N2C(=O)CN1CCOCC1 | -3.3 | x | x | x | x | x
C[C@H](CO)N1C[C@H](C)[C@@H](CN(C)Cc2ccc(Oc3ccccc3)cc2)Oc2ccc(N(C)C)cc2CC1=O | 1.1 | x | x | x | x | x
O=C(N[C@H]1CC[C@H](CCNS(=O)(=O)Cc2ccccc2)O[C@@H]1CO)c1cnccn1 | -14.2 | x | x | x | x | x
COc1ccccc1NC(=O)NC(=O)c1ccccc1 | 61.6* | 6.6 | 1.6 | -5.5 | 0.0 | -7.2
C[C@@H](NC(=O)C[C@@H]1CC[C@H]2[C@@H](COC[C@H](O)CN2C(=O)Nc2ccccc2)O1)c1ccccc1 | 0.3 | x | x | x | x | x
NC(=O)N/N=C/c1ccc(-c2cccc(C(F)(F)F)c2)o1 | x | -1.6 | 26.4 | -0.3 | -1.4 | -3.9
O=C(c1ccncc1)c1ccc(NS(=O)(=O)c2ccc(Br)s2)cc1 | 10.3 | -2.5 | 5.2 | 2.7 | -5.4 | -6.4
Cc1nc(-c2noc(-c3cccc(Cl)c3)n2)c(C(F)(F)F)o1 | x | 3.2 | 16.9 | -6.8 | -0.1 | -4.1
CN(C)c1ccc(/C=C/C(=O)c2ccc(O)cc2)cc1 | 7.2 | 4.0 | 15.8 | -0.3 | 11.8* | 83.4*
CO[C@H]1CN(C)C(=O)c2ccc(NS(=O)(=O)CC(F)(F)F)cc2OC[C@@H](C)N(C(=O)c2ccc3c(c2)OCO3)C[C@@H]1C | 10.3 | x | x | x | x | x
COc1ccc(C)cc1NC(=O)C1CCCCC1C(=O)O (stereo not given) | -3.4 | -0.5 | -8.9 | -4.7 | -0.6 | 3.3
O=C(Nc1ccc(-c2ccccc2)cc1)c1ccccc1 | 0.8 | -2.1 | 22.3 | 3.5 | -0.9 | -4.7
Cc1ccc(NC(=O)COC(=O)C2(C)CC2(Cl)Cl)cc1S(=O)(=O)N1CCOCC1 (stereo not given) | -2.9 | -1.5 | 41.4* | -3.7 | 0.8 | -1.8
Cc1ccc(S(=O)(=O)N[C@H]2CC[C@H](CCn3cc(C4CCCCC4)nn3)O[C@@H]2CO)cc1 | 3.0 | x | x | x | x | x
